Measurements as given in PubChem BioAssay AID1159580 (chemical genetic matrix, 2015).
Values joined by “and” are separate entries in the source; they are usually repeats but may differ in a detail not shown here. Equal entries are not always repeated. About 2,000 (36%) of roughly 5,500 compounds were called active. Not shown: some 18% with an inconclusive outcome. No stated cut-off is given here; in the data, active means normalized growth mostly below about 0.91 (no sharp cut-off); inconclusive means no clear call, values can overlap the other calls; inactive means mostly above about 0.92. This is one part of the list.

Test: chemical genetic growth profiling, strain panel (AID 1159580);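 further: tested at 20 µM; growth read once vehicle control cultures reached saturation at 30 °C; 1 = growth at the plate median or of vehicle wells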
Settings: S. cerevisiae deletion strains, growth OD

Measured: normalized growth

CC(C)C1CCC(C(=O)N[C@@H](Cc2ccccc2)C(=O)O)CC1 (some centres not stated)
inactive: locus YAL013W, strain DEP1, stronger effect = lower value 0.994 | locus YAL021C, strain ccr4, stronger effect = lower value 0.97 | locus YAL026C, strain drs2, stronger effect = lower value 0.978 | locus YAL030W, strain snc1, stronger effect = lower value 0.975 | locus YBL061C, strain skt5, stronger effect = lower value 0.973 | locus YBR009C, strain hhf1, stronger effect = lower value 0.983 | locus YBR021W, strain FUR4, stronger effect = lower value 0.969 | locus YBR023C, strain chs3, stronger effect = lower value 0.973 | locus YBR171W, strain sec66, stronger effect = lower value 0.962 | locus YBR229C, strain ROT2, stronger effect = lower value 1.01 | locus YBR231C, strain swc5, stronger effect = lower value 0.956 | locus YBR279W, strain paf1, stronger effect = lower value 0.973 | locus YCL011C, strain gbp2, stronger effect = lower value 0.976 | locus YCL016C, strain dcc1, stronger effect = lower value 0.967 | locus YCL029C, strain bik1, stronger effect = lower value 1.02 | locus YCL061C, strain MRC1, stronger effect = lower value 0.972 | locus YCL069W, strain vba3, stronger effect = lower value 0.979 | locus YCR088W, strain abp1, stronger effect = lower value 0.971 | locus YDL005C, strain med2, stronger effect = lower value 0.974 | locus YDL035C, strain GPR1, stronger effect = lower value 0.982 | locus YDL040C, strain nat1, stronger effect = lower value 0.974 | locus YDL074C, strain BRE1, stronger effect = lower value 0.987 | locus YDL101C, strain DUN1, stronger effect = lower value 1 | locus YDL134C, strain PPH21, stronger effect = lower value 1.01 | locus YDL185W, strain tfp1, stronger effect = lower value 1.02 | locus YDL192W, strain arf1, stronger effect = lower value 1.01 | locus YDR001C, strain nth1, stronger effect = lower value 0.972 | locus YDR069C, strain doa4, stronger effect = lower value 0.986 | locus YDR101C, strain arx1, stronger effect = lower value 1.02 | locus YDR137W, strain rgp1, stronger effect = lower value 0.96 | locus YDR150W, strain NUM1, stronger effect = lower value 0.995 | locus YDR159W, strain sac3, stronger effect = lower value 0.989 | locus YDR162C, strain NBP2, stronger effect = lower value 0.987 | locus YDR195W, strain ref2 0.962 | locus YDR297W, strain sur2, stronger effect = lower value 0.976 | locus YDR318W, strain mcm21, stronger effect = lower value 1.01 | locus YDR334W, strain swr1, stronger effect = lower value 0.968 | locus YDR335W, strain msn5, stronger effect = lower value 0.974 | locus YDR388W, stronger effect = lower value 1.01 | locus YDR392W, strain spt3, stronger effect = lower value 0.985 | locus YDR502C, strain sam2, stronger effect = lower value 1.01 | locus YEL003W, strain gim4, stronger effect = lower value 0.988 | locus YEL037C, strain rad23, stronger effect = lower value 0.971 | locus YEL061C, strain CIN8 (second series), stronger effect = lower value 0.973 | locus YEL061C, strain CIN8, stronger effect = lower value 0.992 | locus YER015W, strain faa2, stronger effect = lower value 0.986 | locus YER016W, strain bim1, stronger effect = lower value 0.98 | locus YER110C, stronger effect = lower value 1.02 | locus YER111C, strain swi4, stronger effect = lower value 0.98 | locus YER155C, strain BEM2 (second series), stronger effect = lower value 0.958 | locus YER155C, strain BEM2, stronger effect = lower value 0.928 | locus YER167W, strain BCK2, stronger effect = lower value 0.994 | locus YFR010W, strain ubp6, stronger effect = lower value 0.968 | locus YGL078C, strain dbp3, stronger effect = lower value 1.01 | locus YGL086W, strain mad1, stronger effect = lower value 1.01 | locus YGL167C, strain pmr1, stronger effect = lower value 0.967 | locus YGL173C, strain kem1, stronger effect = lower value 0.97 | locus YGL227W, strain vid30, stronger effect = lower value 0.969 | locus YGL240W, strain doc1, stronger effect = lower value 0.985 | locus YGL248W, strain PDE1, stronger effect = lower value 1.01 | locus YGL253W, strain hxk2, stronger effect = lower value 0.97 | locus YGR078C, strain PAC10, stronger effect = lower value 0.984 | locus YGR135W, strain pre9, stronger effect = lower value 1.01 | locus YGR229C, strain SMI1, stronger effect = lower value 0.949 | locus YGR252W, strain gcn5, stronger effect = lower value 0.994 | locus YHR013C, strain ard1, stronger effect = lower value 0.953 | locus YHR027C, strain rpn1, stronger effect = lower value 0.993 | locus YHR030C, strain SLT2, stronger effect = lower value 1.01 and 0.98 | locus YHR079C, strain IRE1 (second series), stronger effect = lower value 1.01 | locus YHR079C, strain IRE1, stronger effect = lower value 0.986 | locus YHR094C, strain hxt1, stronger effect = lower value 1.01 | locus YHR129C, strain ARP1, stronger effect = lower value 1.01 | locus YHR142W, strain chs7, stronger effect = lower value 0.965 | locus YHR200W, strain rpn10, stronger effect = lower value 1.01 | locus YIL066C, strain RNR3, stronger effect = lower value 0.989 | locus YIL073C, strain SPO22, stronger effect = lower value 0.989 | locus YIL125W, strain kgd1, stronger effect = lower value 1.01 | locus YIR030C, strain dcg1, stronger effect = lower value 1.02 | locus YJL092W, strain hpr5, stronger effect = lower value 0.983 | locus YJL095W, strain BCK1 (second series), stronger effect = lower value 0.979 | locus YJL095W, strain BCK1, stronger effect = lower value 1 and 1.02 | locus YJL115W, strain asf1, stronger effect = lower value 0.978 | locus YJL129C, strain trk1, stronger effect = lower value 0.963 | locus YJL134W, strain LCB3, stronger effect = lower value 0.996 | locus YJL154C, strain vps35, stronger effect = lower value 0.973 | locus YJL164C, strain tpk1, stronger effect = lower value 0.992 | locus YJL166W, strain qcr8, stronger effect = lower value 0.979 | locus YJL168C, strain set2, stronger effect = lower value 1.01 | locus YJL187C, strain SWE1 (second series), stronger effect = lower value 1.01 | locus YJL187C, strain SWE1, stronger effect = lower value 0.983 | locus YJR043C, strain POL32, stronger effect = lower value 0.99 | locus YJR066W, strain TOR1, stronger effect = lower value 0.956
